The record followed here is ChEMBL document CHEMBL1961873, “Compounds: GSK PKIS; Assays: Nanosyn kinase panel” (2012).

For assay [1], the target named is Casein kinase I isoform gamma-2 (Homo sapiens) (UniProt P78368). The settings on record: at 1 µM.
Assay [2] has as its target Casein kinase I isoform gamma-3 (Homo sapiens) (UniProt Q9Y6M4). The settings on record: at 0.1 µM.
For assay [3] the target is unchanged. The settings on record: at 1 µM.
The target in assay [4] is Cyclin-dependent kinase 1 (Homo sapiens) (UniProt P06493). To be noted: at 0.1 µM.
Cyclin-dependent kinase 1 (Homo sapiens), sequence (P06493 whole entry, looked up): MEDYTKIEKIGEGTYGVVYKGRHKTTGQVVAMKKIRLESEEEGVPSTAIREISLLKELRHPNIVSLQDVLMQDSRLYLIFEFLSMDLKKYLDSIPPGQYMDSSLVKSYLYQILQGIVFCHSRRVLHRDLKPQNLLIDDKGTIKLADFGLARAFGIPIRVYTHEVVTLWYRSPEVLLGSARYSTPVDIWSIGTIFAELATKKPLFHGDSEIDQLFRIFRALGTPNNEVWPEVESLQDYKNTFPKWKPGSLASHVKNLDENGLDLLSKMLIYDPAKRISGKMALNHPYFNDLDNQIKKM
Assay [5] has the same target. To be noted: at 1 µM.
Assay [6] concerns the target Cyclin-dependent kinase 2 (Homo sapiens) (UniProt P24941). To be noted: at 0.1 µM.
The target is the same in assay [7]. To be noted: at 1 µM.
Assay [8] has the same target. To be noted: at 0.1 µM. The source holds these as a separate data set.
Assay [9] has the same target. The settings on record: at 1 µM. The source holds these as a separate data set.
Assay [10] addresses CDK3/Cyclin E (Homo sapiens) (UniProt P24864+Q00526). The settings on record: at 0.1 µM.

Casein kinase I isoform gamma-2 (Homo sapiens), sequence (P78368 whole entry, looked up, canonical isoform): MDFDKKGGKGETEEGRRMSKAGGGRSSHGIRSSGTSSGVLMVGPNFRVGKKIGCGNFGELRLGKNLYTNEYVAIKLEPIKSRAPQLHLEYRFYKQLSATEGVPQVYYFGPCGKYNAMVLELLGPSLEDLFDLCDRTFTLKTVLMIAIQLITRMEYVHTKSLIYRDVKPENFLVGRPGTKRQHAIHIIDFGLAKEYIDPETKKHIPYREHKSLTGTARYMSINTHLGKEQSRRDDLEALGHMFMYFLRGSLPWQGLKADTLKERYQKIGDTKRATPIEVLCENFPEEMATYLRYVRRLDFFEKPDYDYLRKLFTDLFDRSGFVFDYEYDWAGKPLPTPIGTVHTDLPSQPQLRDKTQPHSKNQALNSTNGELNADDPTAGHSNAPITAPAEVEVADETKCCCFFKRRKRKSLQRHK
CDK3/Cyclin E (Homo sapiens), sequence (P24864 whole entry, looked up): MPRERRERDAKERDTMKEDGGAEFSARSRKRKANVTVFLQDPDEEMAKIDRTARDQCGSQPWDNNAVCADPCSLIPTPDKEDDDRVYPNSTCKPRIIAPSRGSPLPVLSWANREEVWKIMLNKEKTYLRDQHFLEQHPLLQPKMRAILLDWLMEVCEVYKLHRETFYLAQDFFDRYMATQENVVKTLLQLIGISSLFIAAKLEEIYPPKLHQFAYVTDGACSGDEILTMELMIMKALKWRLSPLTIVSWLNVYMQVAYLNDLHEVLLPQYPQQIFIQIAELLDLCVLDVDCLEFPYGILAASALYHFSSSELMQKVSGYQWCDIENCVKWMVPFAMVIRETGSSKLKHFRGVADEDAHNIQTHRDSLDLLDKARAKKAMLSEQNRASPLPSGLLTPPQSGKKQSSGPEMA
CDK3/Cyclin E (Homo sapiens), sequence (Q00526 whole entry, looked up): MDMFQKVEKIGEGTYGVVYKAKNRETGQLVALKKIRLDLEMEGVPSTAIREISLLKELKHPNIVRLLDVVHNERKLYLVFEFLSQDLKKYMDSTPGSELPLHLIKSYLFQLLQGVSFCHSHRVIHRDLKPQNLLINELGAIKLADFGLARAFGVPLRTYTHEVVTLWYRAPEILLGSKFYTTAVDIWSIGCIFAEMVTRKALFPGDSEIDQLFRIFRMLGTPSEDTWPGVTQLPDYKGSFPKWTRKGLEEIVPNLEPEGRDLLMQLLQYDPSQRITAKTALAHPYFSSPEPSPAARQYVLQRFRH
Casein kinase I isoform gamma-3 (Homo sapiens), sequence (Q9Y6M4 whole entry, looked up, canonical isoform): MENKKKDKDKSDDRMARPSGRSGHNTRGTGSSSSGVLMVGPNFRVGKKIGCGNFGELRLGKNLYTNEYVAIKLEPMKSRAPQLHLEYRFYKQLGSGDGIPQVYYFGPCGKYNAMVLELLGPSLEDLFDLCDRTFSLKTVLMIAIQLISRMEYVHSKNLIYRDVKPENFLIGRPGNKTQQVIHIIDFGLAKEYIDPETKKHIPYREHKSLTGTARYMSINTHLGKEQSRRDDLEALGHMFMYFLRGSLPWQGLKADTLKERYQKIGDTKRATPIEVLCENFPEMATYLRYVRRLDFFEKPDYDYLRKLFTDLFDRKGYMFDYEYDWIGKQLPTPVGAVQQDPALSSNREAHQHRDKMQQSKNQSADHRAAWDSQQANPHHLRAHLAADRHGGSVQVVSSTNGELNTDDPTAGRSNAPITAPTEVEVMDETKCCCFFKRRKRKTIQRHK

In the case of `Cc1c2ccc(N(C)c3ccnc(Nc4cccc(S(N)(=O)=O)c4)n3)cc2nn1C`, the inhibition was 0.79% in assay [1]; -0.12% in assay [2]; 1.23% in assay [3]; -2.06% in [4]; 1.04% in assay [5]; -1.06% in assay [6]. Moreover, the inhibition came to 4.54% in assay [7], 2.08% in assay [8], 4.14% in assay [9] and 3.58% in [10].
In the case of `CS(=O)(=O)CCNCc1ccc(-c2ccc3ncnc(Nc4ccc(OCc5ccccc5)cc4)c3c2)o1`, the inhibition is 2.81% in assay [1]; 2.43% in assay [2]; 1.23% in [3]; 0.68% in assay [4]; -4.99% in [5]; 1.6% in assay [6]. The inhibition is 2.53% in assay [7], 2.45% in assay [8], 3.9% in [9] and -1.1% in assay [10].
On to `COc1ccc2ncn(-c3cc(O[C@H](C)c4ccccc4C(F)(F)F)c(C(N)=O)s3)c2c1`, for which the inhibition is -0.54% in assay [1]; -1.87% in assay [2]; 0.68% in assay [3]; 0.65% in assay [4]; 3.45% in assay [5]; 1.04% in assay [6]. Moreover, the inhibition in assay [7] was 0.96%; in [8], -0.81%; in assay [9], 1.48%; in assay [10], 1.1%.
In the case of `CC1=C(C(=O)Nc2ccc3[nH]ncc3c2)C(c2ccc(F)cc2)N=C(c2ccc(C(F)(F)F)nc2)N1` (stereo not given), the inhibition is 2.44% in assay [1]; 0.89% in assay [2]; 1.64% in assay [3]; -0.29% in assay [4]; 0.48% in assay [5]; 2.22% in assay [6]. The inhibition stood at 3.53% in [7], 2.03% in [8], 3.67% in assay [9] and 0.12% in assay [10].
In the case of `CN1CCC(n2cnc(-c3ccc(F)cc3)c2-c2ccnc(NCCO)n2)CC1`, the inhibition in assay [1] turned out to be 5.84%; in assay [2] it was 4.27%; in assay [3], 10.2%; in [4] it was 0.37%; in [5], 1.31%; in assay [6] it was 1.69%. Further, the inhibition in [7] was -0.92%; in assay [8] it was 4.05%; in [9], 4.55%; in assay [10], 1.13%.
On to `COc1cccc(-n2ncc3c(N/N=C/c4ccc(C(=O)NCCN(C)C)cc4)ncnc32)c1`, for which the inhibition in [1] turned out to be 8.69%; in assay [2], 1.94%; in assay [3] it was 11.9%; in assay [4] it was 44.7%; in [5] it was 77.2%; in [6] it was 36.1%. Besides, the inhibition was 89.9% in assay [7], 13.4% in assay [8], 48.4% in assay [9] and 5.6% in [10].
For the compound `CNC(=O)c1cncc(/C=C/c2ccccc2C)c1`, the inhibition in [1] came out at 2.72%; in [2] it was 2.23%; in assay [3] it was 3.55%; in assay [4] it was 1.72%; in assay [5], 7.81%; in [6], 1.87%. The inhibition in assay [7] worked out at 11%; in assay [8], 12%; in assay [9], 16.4%; in assay [10], 7.08%.
As for `CN(C)CCNC(=O)Nc1ccc(N(C)c2ccnc(Nc3ccc(CS(C)(=O)=O)cc3)n2)cc1`, the inhibition is 4.71% in [1]; 2.93% in assay [2]; 4.26% in [3]; 0.42% in assay [4]; 2.58% in assay [5]; 1.03% in [6]. Also, the inhibition was found to be 0.46% in [7], 3.93% in assay [8], 5.24% in assay [9] and 1.45% in [10].
In the case of `CS(=O)(=O)Nc1ccc(-c2cc(-c3ccccc3)cc(C(N)=O)c2N)cc1`, the inhibition is 0.9% in assay [1]; 2.42% in [2]; 0.43% in [3]; 0.06% in assay [4]; -0.25% in assay [5]; 0.21% in assay [6]. Besides, the inhibition was 1.06% in assay [7], 0.2% in [8], 1.37% in assay [9] and -0.04% in assay [10].
Regarding `c1cnn2ncc(-c3ccnc(NCCCN4CCOCC4)n3)c2c1`, the inhibition in assay [1] was determined as 5.14%; in assay [2] it was 1.77%; in assay [3], 4.33%; in assay [4], 1.53%; in [5], 13.9%; in [6] it was 1.1%. Moreover, the inhibition in [7] was determined as 5.75%; in assay [8], 5.32%; in assay [9], 5.99%; in assay [10] it was 0.96%.
Take `O=C(O[C@H]1CN[C@H](C#Cc2cc3ncnc(Nc4ccc(OCc5cccc(F)c5)c(Cl)c4)c3s2)C1)N1CCOCC1`: the inhibition in [1] was 5.59%; in assay [2], 4.52%; in assay [3], 3.53%; in assay [4], 0.36%; in assay [5] it was 1.18%; in assay [6], 1.57%. Besides, the inhibition is -1.38% in assay [7], 4.21% in [8], 2.99% in assay [9] and 2.77% in [10].
Take `COc1ccc(Nc2ncc(-c3ccccc3)o2)cc1OC`: the inhibition in [1] is 4.12%; in [2] it was -0.65%; in assay [3] it was 3.3%; in assay [4], 8.02%; in assay [5], 29.9%; in assay [6], 8.91%. Further, the inhibition was determined as 31.6% in assay [7], 7.2% in [8], 27.6% in [9] and 6.29% in assay [10].
`Cc1nnc(-c2cccc(-c3ccc(C(=O)NCC4CC4)cc3)c2)o1`: the inhibition in [1] is 4.15%; in assay [2], 3.29%; in [3], 3.17%; in assay [4], -0.13%; in assay [5], 2.72%; in [6] it was 2.01%. Also, the inhibition came out at 13.5% in [7], 4.78% in assay [8], 4.88% in assay [9] and 3.15% in assay [10].
For the compound `COc1ccc(-c2nn3ncccc3c2-c2ccnc(Nc3ccc(F)c(F)c3)n2)cc1`, the inhibition in assay [1] is 3.56%; in assay [2] it was 3.89%; in assay [3] it was 3.22%; in [4], -0.93%; in [5], 2.75%; in assay [6] it was 0.74%. Further, the inhibition came out at 3.93% in [7], 3.63% in assay [8], 3.97% in [9] and 1.3% in assay [10].
On to `N#Cc1cccc(Nc2ncc(-c3ccccc3)o2)c1`, for which the inhibition in assay [1] amounted to 2.13%; in [2], 1.94%; in assay [3] it was 4.11%; in [4] it was 2.78%; in [5], 17.1%; in [6], 6.59%. In addition, the inhibition in assay [7] was determined as 44.4%; in [8], 7.57%; in assay [9], 40.1%; in assay [10], 10.1%.
In the case of `COc1cccc(Nc2nccc(-c3cnn4ncccc34)n2)c1`, the inhibition in [1] was determined as 47.2%; in assay [2], 3.61%; in assay [3], 38.6%; in assay [4], 63.9%; in assay [5] it was 79.2%; in [6] it was 72.8%. Also, the inhibition in assay [7] was determined as 105%; in assay [8], 64.7%; in assay [9], 78.6%; in assay [10], 42.2%.

One may read the inhibition as the drop in the measured response relative to a control, in per cent.
